FLuc modulator: firefly luciferase modulation, counter-screen for miR-21 project; P08659; purified FLuc, Km substrates, luminescence inhibition; Potency, µM (titrated, usually from 57.5 µM), for inactives: at the top dose activity change, negative = inhibition, usual class: inhibitors; actives 6.9% (n = 360,000); AID 588342;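 also: plate controls were vehicle for no effect and reference inhibitor for full effect; nearly all actives have a fitted effect of over 55% in size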
Target sequence (P08659 whole entry, looked up): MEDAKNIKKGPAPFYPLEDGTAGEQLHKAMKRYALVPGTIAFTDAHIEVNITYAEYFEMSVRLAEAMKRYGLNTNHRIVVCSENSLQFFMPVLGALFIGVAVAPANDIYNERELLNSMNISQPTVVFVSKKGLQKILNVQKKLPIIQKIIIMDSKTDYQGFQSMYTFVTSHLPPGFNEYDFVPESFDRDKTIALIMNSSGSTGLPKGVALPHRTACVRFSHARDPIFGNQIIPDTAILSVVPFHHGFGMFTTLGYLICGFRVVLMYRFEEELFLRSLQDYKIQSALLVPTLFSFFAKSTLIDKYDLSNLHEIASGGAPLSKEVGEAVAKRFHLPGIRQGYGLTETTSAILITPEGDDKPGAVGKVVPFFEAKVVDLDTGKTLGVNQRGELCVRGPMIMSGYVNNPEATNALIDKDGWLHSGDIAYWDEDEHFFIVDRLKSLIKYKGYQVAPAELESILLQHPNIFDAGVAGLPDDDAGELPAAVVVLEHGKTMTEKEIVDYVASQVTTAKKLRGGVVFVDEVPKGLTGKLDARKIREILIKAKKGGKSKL
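Biochemical qHTS of compounds, final roughly 60 µM downward over six points, against 10 nM purified firefly luciferase using Km concentrations of substrates (10 uM D-luciferin, 10 uM ATP) in Tris acetate pH 7.5 buffer; luminescence output.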
ELG1 genotox: induces genotoxicity in HEK293T cells with luciferase-tagged ELG1; Potency, µM (titrated, usually from 46 µM), inactives show at the top dose activity change, positive = activation, hits mostly activators; actives 1.3% (n = 330,000); HEK293T ELG1-luciferase reporter, luminescence, 16 h; also: % of control where 0% means no effect; nearly all actives have a fitted effect of over 60% in size
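Quantitative HTS format in 1536-well plates. HEK293T ELG1-luciferase reporter cells receive test compound and are incubated 16 hr at 37 °C, 5% CO2; ONE-Glo added, 30 min room temperature, then luminescence read.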
KinaseGlo FLuc: Kinase-Glo luciferase inhibition (counter-screen); Potency, µM (top dose mostly 38.3 µM), for the others: at the top dose activity change, negative = inhibition, hits mostly inhibitors; actives 0.28% (n = 200,000); Kinase-Glo luciferase, ATP luminescence, 8 min; Q27757; also: % is scaled to controls: 0 for no effect and ±100 for the full control effect; nearly all actives have a fitted effect of over 60% in size
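Kinase-Glo luciferase light output from ATP and luciferin was measured with 10 uM ATP, within the enzyme's linear range. Buffer: 50 mM imidazole pH 7.2, 50 mM KCl, 7 mM MgCl2, 0.01% Tween 20, 0.05% BSA; luminescence read after 8 min at ambient temperature.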
Rab9 prom act: activators of Rab9 promoter; Huh7 Rab9 promoter-luciferase reporter, luminescence, 24 h; Potency, µM (series often up to 9.22 µM), inactives show top-dose activation, negative = inhibition, usual class: activators; actives 2.8% (n = 320,000); AID 485297; also: % of control where 0% means no effect; nearly all actives have a fitted effect of over 60% in size
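Rab9 promoter-driven luciferase in stably transfected Huh7 cells; 1500 cells/well rested 2 h, exposed to compound in DMSO for 24 h at 37 °C, 5% CO2. Luminescence read 10 min after adding luciferase reagent at ambient temperature.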
NPC1 prom act: NPC1 promoter activation | Huh7 NPC1 promoter luciferase reporter, 24 h | Potency, µM (highest dose often 9.22 µM), inactives show at the highest dose activation, most hits filed as activators | actives 2.4% (n = 320,000) | AID 485313; also: % of control where 0% means no effect; nearly all actives have a fitted effect of over 60% in size
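Stable NPC1-promoter luciferase Huh7 line; cpd (DMSO) 24 h, 37 °C, 5% CO2; Amplite luciferase reagent 10 min RT; luminescence readout. qHTS format.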
SMN2 splice enh: enhancers of SMN2 splice variant expression; HEK293 SMN2-luciferase splicing reporter, luminescence, 30-36 h; Potency, µM (titrated, usually from 46.1 µM), for inactives: top-dose activity change, positive = activation, usual class: activators; actives 2.8% (n = 210,000); AID 1458; also: % of control where 0% means no effect; nearly all actives have a fitted effect of over 55% in size
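qHTS luciferase splicing reporter: luminescence rises when SMN2 exon 7 is included in transfected HEK293 cells. Compound exposure lasted 30-36 h at 37C, with 4.5 mM final sodium butyrate as control, followed by a ONE-Glo read.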
Active calls of the source: *; [ ] = dose if it differs, or a comment. The list is not random: actives were taken first. Their share in the collection is about 7.5%. Calls follow the shape of the dose curve; as a rule, active = well fitted curve in the direction sought with a large enough effect; inconclusive = small, poorly fitted or top-dose-only effect, or another doubt; inactive = no such curve, though single readings can be large; an effect the other way counts as inactive or inconclusive. Potency is read from the fitted curve at half-maximal effect.

`Cc1ccc(N=Nc2ccc(N)cc2C)c(S(N)(=O)=O)c1` gave FLuc modulator 11µM*, ELG1 genotox inconclusive, KinaseGlo FLuc -3%[7.66 µM], Rab9 prom act 2.8µM*, NPC1 prom act inconclusive and SMN2 splice enh 3%[9.22 µM].
Cc1c(/C(O)=C2/C(=O)C(=O)N(Cc3cccnc3)C2c2cccs2)cnn1-c1ccccc1 (stereo not given) was read as FLuc modulator -2%[2.3 µM], ELG1 genotox inconclusive, KinaseGlo FLuc 2%, Rab9 prom act 3.5µM*, NPC1 prom act inconclusive and SMN2 splice enh -29%.
c1ccc(COC(CN2CCCCCC2)CN2CCCCCC2)cc1 was read as FLuc modulator 1%, ELG1 genotox -16%, Rab9 prom act -6% and NPC1 prom act -1%.
O=C1CCC=C1C(O)c1ccc2c(c1)OCO2 (stereo not given) was read as KinaseGlo FLuc -1% and SMN2 splice enh 1%.
`CCOc1ccccc1NC(=O)c1nnn(CC(=O)Nc2ccc3c(c2)OCO3)c1N` gave FLuc modulator -18%, ELG1 genotox 3%, Rab9 prom act -4% and NPC1 prom act -2%.
Cc1ccc(NC(=S)c2nc3ccccc3[nH]2)c(C)c1 was read as FLuc modulator 1.7µM*, ELG1 genotox inconclusive, KinaseGlo FLuc -14%, Rab9 prom act 3.5µM*, NPC1 prom act 3.5µM* and SMN2 splice enh 5.6µM*.
N#CCc1nc2n(n1)Cc1ccccc1-2 was read as FLuc modulator -1%, ELG1 genotox 0%, KinaseGlo FLuc -2%, Rab9 prom act -6%, NPC1 prom act 9% and SMN2 splice enh -3%.
Screening Cc1ccc(N=Nc2cc(C)ccc2O)c(C)c1 returned FLuc modulator 4.8µM*, ELG1 genotox inconclusive, Rab9 prom act inconclusive and NPC1 prom act inconclusive.
For COc1ccccc1C(=O)n1nc(-c2ccccc2)nc1NCc1ccco1 the results were FLuc modulator 2%, ELG1 genotox 13%, KinaseGlo FLuc 4%, Rab9 prom act 2%, NPC1 prom act 17% and SMN2 splice enh 13µM*.
Screening CC(C)C(=O)Nc1nc2cc3c(cc2s1)OCCO3 returned FLuc modulator 2.4µM*, ELG1 genotox inconclusive, Rab9 prom act 0.5µM* and NPC1 prom act 0.89µM*.
O=S(=O)(Nc1cccc(-c2ccc3nncn3n2)c1)c1cccc(F)c1 was read as FLuc modulator 5%, ELG1 genotox 13%, Rab9 prom act -7% and NPC1 prom act -5%.
`Cc1ccc(C(=O)Oc2cc(C)n(C)c(=O)c2)cc1` gave FLuc modulator 15µM*, ELG1 genotox -2%, KinaseGlo FLuc -7%, Rab9 prom act -3%, NPC1 prom act -7% and SMN2 splice enh -15%.
Screening O=C(NCc1ccc(Cl)cc1)C1CCN(S(=O)(=O)c2cccnc2)CC1 returned FLuc modulator 2%, ELG1 genotox -3%, Rab9 prom act -1% and NPC1 prom act -2%.
For COc1ccc(C(=O)Nc2ccc(F)cc2F)cc1OC the results were FLuc modulator -1%, ELG1 genotox 14%, KinaseGlo FLuc -10%, Rab9 prom act 15%, NPC1 prom act 13% and SMN2 splice enh 4%.
For C/C(=N/OC(=O)c1c(F)cccc1F)c1nccs1 the results were FLuc modulator 4.8µM*, ELG1 genotox -8%, KinaseGlo FLuc -21%, Rab9 prom act -1%, NPC1 prom act -4% and SMN2 splice enh 4%.
Screening CC1(C)CC(=O)c2sc(NC(=O)c3ccc4ncsc4c3)nc2C1 returned FLuc modulator 1.9µM*, ELG1 genotox inconclusive, KinaseGlo FLuc 0%, Rab9 prom act inconclusive, NPC1 prom act inconclusive and SMN2 splice enh 11µM*.
`COc1ccccc1NC(=O)C(=O)c1cn(CC(=O)N2CCCC2)c2ccccc12` gave FLuc modulator 4.8µM*, ELG1 genotox 13%, Rab9 prom act inconclusive and NPC1 prom act inconclusive.
COc1cc(Cl)c(C)cc1NC(=O)CSC1=NCCS1 was read as ELG1 genotox -3%.
For O=C(CCNc1ccc(F)cc1)c1cc2ccccc2o1 the results were FLuc modulator -5%, ELG1 genotox 8%, KinaseGlo FLuc -5%, Rab9 prom act 0%, NPC1 prom act -5% and SMN2 splice enh 1%.
For Cc1ccc2nc(Cl)c3cc(C(=O)NC4CCC(C)CC4)sc3c2c1 (stereo not given) the results were FLuc modulator -7% and SMN2 splice enh -5%.
For C/C(=N\NC(=O)c1ccccc1C)c1cccnc1 the results were FLuc modulator inconclusive, ELG1 genotox 3%, Rab9 prom act 29% and NPC1 prom act 17%.
For O=c1[nH][nH]c(C(F)(F)F)c1C=Nc1ccccc1Cl the results were FLuc modulator inconclusive, ELG1 genotox 0%, KinaseGlo FLuc 2%, Rab9 prom act 1%, NPC1 prom act -4% and SMN2 splice enh -9%.
CC(C)N1CCC2(CC1)N=C(c1ccc3c(c1)OCO3)CC(c1cc(Cl)ccc1O)N2 (stereo not given) was read as FLuc modulator 17µM*, ELG1 genotox -16%, KinaseGlo FLuc 5%, Rab9 prom act -1%, NPC1 prom act -4% and SMN2 splice enh -23%.
COc1ccc(NC(=O)COc2ccccc2)c(OC)c1 was read as FLuc modulator 19µM*, ELG1 genotox 18µM*, KinaseGlo FLuc 2%, Rab9 prom act inconclusive, NPC1 prom act inconclusive and SMN2 splice enh 21%.
O=C(Nc1ccc(N2CCN(c3ncccc3C(F)(F)F)CC2)nc1)c1cccs1 was read as FLuc modulator inconclusive, ELG1 genotox -23%, Rab9 prom act -16% and NPC1 prom act -6%.
O=C(Nc1cccc(Cl)c1)c1ccc2c(c1)OCCO2 was read as FLuc modulator 1.1µM*, ELG1 genotox 2.1µM*, Rab9 prom act 1.8µM* and NPC1 prom act 1.3µM*.
For Cc1cccc(NC(=S)Nc2ccccn2)c1 the results were FLuc modulator inconclusive, ELG1 genotox 12%, Rab9 prom act inconclusive and NPC1 prom act 22%.
COc1ccc(-c2coc3cc(O)cc(O)c3c2=O)cc1OC was read as FLuc modulator inconclusive, ELG1 genotox inconclusive, Rab9 prom act 24% and NPC1 prom act 22%.
COc1ccc(NC(=O)Cc2nnc(SCC(=O)Nc3nccs3)n2C)cc1 was read as FLuc modulator 15µM*, ELG1 genotox 2%, Rab9 prom act 4% and NPC1 prom act 7%.
Screening CCCCOc1ccc(C(=O)Nc2ccc(-c3nc4ccccc4s3)cc2C)cc1 returned FLuc modulator -16% and SMN2 splice enh -15%.

Source: PubChem BioAssay (National Center for Advancing Translational Sciences (NCATS))
